High-throughput results: PubChem, several laboratories
Beta apoptosis = inhibitors of cytokine-induced beta cell apoptosis, primary screen, luminescence | INS-1E cytokine-induced death, ATP luminescence, 48 h; percent of positive-control rescue, neutral wells zero | 300,000 tested, 0.8% active | protection from apoptosis, % (concentration not given with the values);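 active = Every replicate reaches about 75%, or at least half do and their mean reaches it too, limit read from the data; inconclusive = At least half of replicates reach the limit but their mean does not; inactive = Under half of replicates reach the limit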;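 note: 0% = cytokine-treated negative control wells and 100% = positive control rescue; higher means more ATP so stronger rescue from cytokine killing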
Shn3 inh set2 = reduction of Shn3 3'UTR firefly luciferase signal, primary screen, Schnurri-3 inhibitor project, cell-based, Clone20 osteoblasts, set 2 | inhibition, % at 12.5 µM | 360,000 tested, 0.52% active | Clone20 osteoblast Shn3 3'UTR firefly luciferase, 24 h;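 active = mean inhibition of at least 75% with every replicate also reaching 75%; inconclusive = mean inhibition at least 75% but some replicate below; inactive = mean inhibition below 75%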;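 note: 0% = median of neutral control wells and 100% = pilot-screen positive control compound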
Mdm2 MdmX PPI = inhibitors of human Mdm2-MdmX association, primary screen, cell-based, luminescence, split luciferase, SaOS-2, uHTS. 330,000 tested, 3% active. Protein Mdm4 (Homo sapiens) + E3 ubiquitin-protein ligase Mdm2 (Homo sapiens), …. SaOS-2 split-luciferase Mdm2/MdmX complementation. AID 485346, 2010. inhibition, % at 8 µM;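 active = inhibition of at least 50% at 8 µM in the primary screen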
Gli-Sufu block = Gli-Sufu pathway antagonists, primary screen, luciferase luminescence, Sufu-KO-LIGHT cells, uHTS; Sufu-KO-LIGHT fibroblasts, Gli luciferase reporter luminescence; 340,000 tested, 0.74% active; inhibition, % at 5 µM;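 active = inhibition above about 55%, limit read from the data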;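 note: 0% = DMSO-treated cells and 100% = wells with medium but no cells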
PAX8 reporter = inhibitors of PAX8-driven TPO luciferase reporter, primary screen, RMG-I cells, single concentration; SteadyGlo, 24 h; inhibition, % at 12.6 µM; 360,000 tested, 1.2% active;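 active = mean replicate inhibition at least 60% with every replicate also reaching 60%; inconclusive = only one of the two criteria is met; inactive = mean below 60% and not all replicates reaching 60%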;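 note: luciferase light reporting Pax8 driven TPO promoter activity; plate controls were median of neutral control wells for no effect and mitoxantrone controls for full effect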
CSC inhib = cancer stem cell viability inhibitors, primary screen, luminescence; cancer stem cell-like cells viability; inhibition, % at 7.5 µM; 300,000 tested, 1.1% active; AID 2717, 2010; in the data active = inhibition above about 75%; inconclusive = no clear call, values can overlap the other calls; tested in HMLE shEcad cells
* marks the source's active call; other numbers are inactive results; ? = inconclusive; · = not tested or not shown; + = active, no number. Shown are actives, neighbours in structure and some others; about 4% of the full set was active somewhere.

SMILES	Beta apoptosis	Shn3 inh set2	Mdm2 MdmX PPI	Gli-Sufu block	PAX8 reporter	CSC inhib
C[C@H](CO)N1C[C@H](C)[C@@H](CN(C)Cc2ccc(Oc3ccccc3)cc2)Oc2ccc(NC(=O)Cc3cn(C)c4ccccc34)cc2CC1=O	·	·	·	·	65*	·
COc1cccc(S(=O)(=O)N[C@@H]2CC[C@H](CC(=O)NC3Cc4ccccc4C3)O[C@H]2CO)c1	·	·	·	·	10	·
O=C(N/N=C/c1cccs1)c1cc(-c2ccncc2)nc2ccccc12	-1	0	·	45	50	41
COc1ccc(-c2oc3c4c(cc(OC)c3c(=O)c2CC=C(C)C)OC(C)(C)C=C4)c(OC)c1	9	·	39	·	·	101*
Cc1cccc(NC(=O)c2cc(-c3cc(C)cc(C)c3O)n[nH]2)c1	7	9	14	-9	-21	76*
C[C@@H]1CN([C@@H](C)CO)C(=O)Cc2cc(NS(C)(=O)=O)ccc2O[C@@H]1CN(C)C(=O)Nc1cccc2ccccc12	·	·	·	·	13	·
Cc1ccc(S(=O)(=O)N(C)C[C@H]2OCCCC[C@@H](C)Oc3ccc(NS(=O)(=O)c4ccc(F)cc4)cc3C(=O)N([C@@H](C)CO)C[C@H]2C)cc1	·	·	·	·	83*	·
O=C(N/N=C/c1c[nH]c2ccccc12)C1CC1(c1ccccc1)c1ccccc1 (stereo not drawn)	13	7	1	-16	24	79*
CC(=O)Nc1ccc2c(c1)C(=O)N(C)[C@H]1CC[C@@H](CC(=O)NCC3CCCCC3)O[C@H]1CO2	·	·	·	·	13	·
CCCCCc1ccc(OCCOCCn2c[n+](C)c3ccccc32)c(CCCCC)c1	·	93*	·	87*	·	·
COc1cc(CN2CC(=O)N(c3ccccc3Cl)C2=S)cc(OC)c1OC	1	83	27	62*	13	-10
Cc1ccccc1S(=O)(=O)NCC[C@H]1CC[C@H](NC(=O)C2CCCCC2)[C@@H](CO)O1	·	·	·	·	14	·
CC(=O)N1CCc2c(sc(NC(=O)c3ccc([N+](=O)[O-])o3)c2C(N)=O)C1	·	100*	·	·	87*	·
CC1(C)CC(CC(=O)Nc2nccs2)(c2ccccc2)CCO1 (stereo not drawn)	-7	0	-4	7	69*	-16
COCCNC(=O)C[C@@H]1C[C@H]2c3cc(NC(=O)CC4CC4)ccc3O[C@H]2[C@@H](CO)O1	·	·	·	·	-28	·
Cc1ncc(CN2CCCC(C(=O)Nc3ccc(-c4cccc(F)c4)cc3)C2)s1 (stereo not drawn)	-11	29	23	24	15	101*
O=C(Cc1nnc(NC(=O)c2ccccc2)s1)N/N=C/c1ccco1	-4	-2	-10	43	132*	-8
CNC(=O)C[C@@H]1CC[C@@H]2[C@H](COc3ccc(NC(=O)Nc4cc(C)cc(C)c4)cc3C(=O)N2C)O1	·	·	·	·	1	·
O=C(C#Cc1ccccc1)Nc1ccccc1F	0	-73	10	-46	-104	4
Cc1noc(C)c1S(=O)(=O)N(C)C[C@@H]1Oc2ccc(NC(=O)Nc3cccc4ccccc34)cc2CC(=O)N([C@@H](C)CO)C[C@H]1C	·	·	·	·	11	·
COC(=O)c1ccccc1NC(=S)N(Cc1ccc2c(c1)OCO2)Cc1cc2cc(OC)ccc2[nH]c1=O	26	89*	15	8	31	9
CN1CCN(S(=O)(=O)c2cccc(C(=O)Nc3ccccc3N3CCCCC3)c2)CC1	6	17	17	11	-1	59
Cc1cccc(/C=N/n2c(C3CCCCC3)n[nH]c2=S)c1	·	5	7	2	·	·
COc1cc(/C=C/c2ccc3c(Br)cc(Br)c(O)c3n2)ccc1O	63	38	·	9	73*	115*
COc1ccc(-c2sc3ccccc3c2C#Cc2cncn2C)cc1	7	3	38	-1	15	138*
SMILES	Beta apoptosis	Shn3 inh set2	Mdm2 MdmX PPI	Gli-Sufu block	PAX8 reporter	CSC inhib
CCn1c(=O)c2cc(C(=O)NC(C)C)sc2c2ccccc21	2	-27	36	17	-28	0
C[C@H](CO)N1C[C@H](C)[C@@H](CN(C)Cc2cccc(F)c2)Oc2ncc(C3=CCCC3)cc2C1=O	·	·	·	·	-4	·
CNC[C@@H]1Oc2c(NS(=O)(=O)c3cn(C)cn3)cccc2C(=O)N([C@@H](C)CO)C[C@@H]1C	·	·	·	·	-7	·
O=C(Nc1ccc(F)cc1)c1cccnc1	76*	-1	16	-7	21	8
CCC(=O)NC[C@H]1[C@@H](c2ccc(-c3cccc(F)c3)cc2)[C@@H](CO)N1C(=O)CC	·	·	·	·	3	·
COc1ccccc1OCC(=O)c1[nH]c(C)c(C(C)=O)c1C	32	85*	25	36	·	-10
Cc1cccc(S(=O)(=O)N2CC[C@@H]3[C@H](CO)N(C)c4ccc(C#Cc5ccc(F)cc5)cc4[C@@H]32)c1	·	·	·	·	91*	·
Cc1cccc(NC(=O)c2ccc(COc3ccc(Cl)cc3Cl)o2)n1	-7	0	20	0	·	104*
Cc1cc(C)cc(Oc2cc(NC(=O)c3cn(C)nc3C)cc([N+](=O)[O-])c2)c1	104*	10	29	17	·	·
Cc1cccc(NC(=O)CSc2nc3ccccc3c(=O)n2C)c1	6	62	11	43	-6	7
Cc1cc(C)c2nc(NC(=O)c3ccc([N+](=O)[O-])o3)sc2c1	·	-5	32	-12	-28	-11
C[C@@H]1CN([C@H](C)CO)C(=O)c2cc(NC(=O)Cc3ccccc3)ccc2O[C@@H](C)CCCCO[C@@H]1CN(C)C(=O)Nc1cccc2ccccc12	·	·	·	·	64*	·
C[C@H](CO)N1C[C@H](C)[C@H](CN(C)Cc2cccc3c2OCCCO3)OCc2ccccc2-c2c(n(C)c3ccccc23)C1=O	·	·	·	·	-10	·
C[C@@H]1CCCCO[C@H](CN(C)S(=O)(=O)c2ccc(F)cc2)[C@@H](C)CN([C@@H](C)CO)C(=O)c2cc(NS(=O)(=O)c3ccccc3)ccc2O1	·	·	·	·	4	·
CCOc1ccc(NC(=O)Nc2ccc(Cc3ccncc3)cc2)cc1	39	34	2	-11	10	80*
Cc1ccc(-c2cc(C(=O)N3N=C(C(F)F)CC3(O)C(F)F)c3ccccc3n2)cc1C (stereo not drawn)	7	-9	40	-4	·	98*
Cc1cc(NC(=O)CCCS(=O)(=O)c2nc(-c3cccs3)cc(C(F)(F)F)n2)no1	14	95*	-6	3	106*	-11
c1ccc(C2(Cn3ccc4ccccc43)OCCO2)cc1	114*	1	12	-5	·	11
O=C(CCc1nc2ccccc2c(=O)[nH]1)Nc1nnc(SCc2ccc(Cl)cc2)s1	-1	7	33	6	-2	-2
COc1ccc(NC(=O)c2ccc(COc3ccccc3Br)o2)cc1OC	7	21	21	-12	·	96*
CN1C(=O)c2cc(NC(=O)c3cscn3)ccc2OC[C@@H]2O[C@@H](CC(=O)N3CCCCC3)CC[C@H]21	·	·	·	·	7	·
Cc1ccc(OCC(O)Cn2c3ccccc3c3ccccc32)cc1 (stereo not drawn)	38	28	42	-3	·	?
